Our source for the growth values is PubChem BioAssay (NCI).

Where “and” joins values, the source holds several entries; their conditions need not be identical. Equal values may be shown once. This is part of a sample that, as a whole, favours compounds with a hit. Of some 83,000 tested, about 20% had one in any assay.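 Assay: single dose, 48 h. Readout: percent growth (0 = no net growth; negative = cell death). Active: <10.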 A structure can be active in one record and inactive in another. Calls of active or inactive are those of the source.

The subject of one assay is RPMI-8226 leukemia. The assay can be described thus: NCI-60 one-dose screen, 48 h (100 = growth as untreated, 0 = no growth, -100 = all killed). The note with it: 1 µM. The procedure: Growth inhibition of the RPMI-8226 human tumor cell line is measured as a screen for anti-cancer activity. Cells are grown in 96 well plates and exposed to the test compound for 48 hours. Compounds are tested at a single concentration, which is 10^-5 M for most compounds. The reported endpoint is percent growth (GI% or GIPRCNT), where numbers from 0 - 100% represent growth inhibition, and numbers from -100% - 0 represent cell death. For example, a value of 40 represents 60% growth inhibition. A value of 0 means no net growth occurred over the course of the experiment. A value of -40 indicates 40% of cells at the beginning of the experiment died by the end of the experiment. A value of -100 means all cells are dead at the end of the experiment.
NCI-60 Human Tumor Cell Lines Screen was performed using the standard one-dose NCI protocol, which is described in more detail at https://dtp.cancer.gov/discovery_development/nci-60/default.htm.
Compounds with GIPRCNT values below 10 were considered active. Activity score was based on GIPRCNT using the following formula: […]
Score is 0 for GIPRCNT values of 100 or above, 50 for GIPRCNT values of 0, and 100 for GIPRCNT values of -100.
As to `CNC(=O)c1cc(Oc2ccc(CC(=O)Nc3cc(C(C)(C)C)nn3C)cc2)ccn1`, the growth is 46.2% (inactive).

The same assay, now with this note: 10 µM.
For the molecule `CNC(=O)c1cc(Oc2ccc(CC(=O)Nc3cc(C(C)(C)C)nn3C)cc2)ccn1`, the growth was 62.6% (inactive).

The assay is the same for the next values; noted with them: 10 µM unless noted.
`NC(=S)N/N=C(\c1ccc(Br)cc1)C1CC1`: the growth was 71.3% (inactive) and 60.9% (inactive).

As to `N/C(=N\N=C\c1ccc2c(c1)OCO2)N/N=C\c1ccc2c(c1)OCO2`, the growth is 98.5% (inactive) and 67.3% (inactive).

Regarding `O=S(=O)(Nc1ccccc1)C1CCCCC1`, the growth was 93.9% (inactive) and 106% (inactive).

In the case of `Clc1ccc(NC(Nc2ccc(Cl)cc2)C(Cl)(Cl)Cl)cc1`, the growth is 95.9% (inactive).

Consider `N#C/C(=C1C=C/C(=N/O)C(Br)=C/1)c1ccccc1`, for which the growth is 6.28% (active).

On to `S=C1SCN(Cc2ccccc2)CN1Cc1ccccc1`, for which the growth was 17% (inactive).

As to `COc1ccccc1NC(=O)OCC#CCOC(=O)Nc1ccccc1OC`, the growth is 90.2% (inactive) and 72.3% (inactive).

On to `COc1ccc(CCN(C)CCCC(C#N)(c2ccc(OC)c(OC)c2)C(C)C)cc1OC` (stereo not given), for which the growth was 83.9% (inactive) and 83.6% (inactive) and 94.5% (inactive).

Consider `Cc1cc(O)c2c(c1)C(=O)c1cc(O)cc(O)c1C2=O`, for which the growth was 75.8% (inactive) and 74.3% (inactive).

Regarding `C[N+](C)(C)CN1C(=O)c2ccccc2C1=O`, the growth was 106% (inactive).

In the case of `CCCCCCCCCCCCCCCc1cc(O)ccc1N`, the growth was 39.9% (inactive) and 10.3% (inactive).

For `CC(C(=O)O)n1cc(C#N)c(=O)[nH]c1=O` (stereo not given), the growth was 106% (inactive) and 104% (inactive).

In the case of `CN(C)c1ccc(C(Cc2ccc3ccccc3n2)Cc2ccc3ccccc3n2)cc1`, the growth is 25.4% (inactive) and 51.4% (inactive).

In the case of `COc1cc(NS(C)(=O)=O)ccc1Nc1c2ccccc2nc2c(C)cccc12`, the growth was -36.4% (active) and -21.4% (active).

For the molecule `CC(C)Cc1ccc(C(C)C(=O)NCc2ccc(Cn3c(=O)sn(CCCI)c3=O)cc2)cc1` (stereo not given), the growth was 96.5% (inactive) and -19.8% (active).

With `Oc1ccccc1/C=N\NC(=S)N/N=C/c1ccccc1O`, the growth is 29.3% (inactive) and 40.7% (inactive).

Consider `Cn1c(=O)n(-c2ccc(C(C)(C)C#N)cc2)c2c3cc(-c4cnc5ccccc5c4)ccc3ncc21`, for which the growth was 8.42% (active).

For the molecule `CN1CCN(CCC=C2c3ccccc3Sc3ccc(S(=O)(=O)N(C)C)cc32)CC1`, the growth is 26.4% (inactive) and 23.4% (inactive).

Regarding `CCOc1ccc2nc3cc(N)ccc3c(N)c2c1`, the growth is 113% (inactive) and 86.4% (inactive).

As to `CO/N=C/C=C\C(=O)N/C=C/C[C@H]1/C=C/[C@H](O)/C=C\C=C\c2cccc(O)c2C(=O)O1`, the growth is 12.8% (inactive) and 11.6% (inactive).

As to `CCN(CC)CCNc1ccc(C)c2sc3ccccc3c(=O)c12` (tested in a mixture with another compound), the growth was 10.1% (inactive) and -9.01% (active).

Consider `CCN1CCN(CCNc2nccc(-c3c(-c4cccc(O)c4)nc4sccn34)n2)S1(=O)=O`, for which the growth is 69.3% (inactive) and 102% (inactive).

Regarding `Clc1ccc(SSc2ccc(Cl)cc2)cc1`, the growth was 102% (inactive) and 58.2% (inactive).

On to `Cc1nnc(NC/C=C/c2ccccc2)s1`, for which the growth was 102% (inactive) and 118% (inactive).

For the molecule `CN(Cc1ccccc1)Cc1ccccc1`, the growth is 110% (inactive).

As for `NCCSC(C[N+](=O)[O-])c1ccccc1Cl` (stereo not given), the growth was -22.6% (active).

For the molecule `CC1=C(/C=C/C(C)=C/C=C/C(C)=C/C=N/NC(=S)NC(=S)N/N=C/C=C(C)/C=C/C=C(C)/C=C/C2=C(C)CCCC2(C)C)C(C)(C)CCC1`, the growth is -2.02% (active) and -32.7% (active).

In the case of `COc1cc2c(c(OC)c1OC)-c1ccc(OC)c(=O)cc1[C@@H](NC(C)=O)CC2`, the growth is 9.21% (active) and 2.34% (active).

As for `CCc1c(CC(=O)O)c2cc(C)ccc2n1Cc1ccc(Cl)cc1`, the growth is 97.1% (inactive).

As for `OCCN1CCN(CCCN2c3ccccc3Sc3ccc(Cl)cc32)CC1`, the growth is 37.6% (inactive) and 68.9% (inactive).

As for `CCN(CC)CCC(CNc1ccnc2cc(Cl)ccc12)c1ccc(OC)cc1` (stereo not given), the growth is 60.1% (inactive) and 39% (inactive).

As for `C/C(=N\NC(=O)c1ccncc1)c1ccccc1O`, the growth is 38.2% (inactive).

For the molecule `O=[N+]([O-])c1ccc(Oc2ccccc2)cc1`, the growth was 79% (inactive) and 93.9% (inactive).

Turning to `CCCCCCCCCCCCOc1ccccc1C=O`, the growth is 96.4% (inactive).

Turning to `CC(=O)C(/C=N/C(N)=O)=C(/C)O`, the growth was 112% (inactive).

`CC(=O)Oc1cc(C(=O)O)cc(OC(C)=O)c1OC(C)=O`: the growth was 96.7% (inactive) and 102% (inactive).

Turning to `COc1ccc2c(=O)cc(-c3ccccc3)[nH]c2c1`, the growth is 21.8% (inactive) and 2.02% (active).

Take `Nc1ncnc2c1ncn2C1CC(O)C(CO)O1` (stereo not given): the growth is 102% (inactive) and 105% (inactive).
